The list is not random: actives were taken first. Their share in the collection is about 3.2%.
TMEM16A inh: inhibitors of mouse TMEM16A calcium-activated chloride channel. HEK293 TMEM16A/YFP iodide influx fluorescence, ionomycin. Q8BHY3. normalized B-score (activity score, 25-100; higher = stronger inhibition) at 10 µM. AID 588511. 310,000 compounds, 1.2% hits;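 active = ratio plate-corrected score three or more library SD toward inhibition, starting fluorescence score within five deviations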;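 note: score derived from kinetic fluorescence span divided by baseline fluorescence per well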
CHT PAM: allosterically activates the human high affinity choline transporter; Q9GZV3; CHT-expressing cells, membrane potential dye, choline EC20; stronger effect = higher value; LV-AA mutant CHT in HEK293 cells; B-score at 10 µM; 310,000 compounds, 0.49% hits;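 active = initial fluorescence not abnormally high and integrated response B-score, plate-corrected, over 3 SD above library mean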
ANO1 activ: mouse TMEM16A channel activation, primary screen. B-score at 10 µM. AID 623877. 340,000 compounds, 0.3% hits. HEK293 TMEM16A/YFP-H148Q/I152L, iodide quench fluorescence; stronger effect = lower value. Q8BHY3;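 active = fluorescence-ratio B-score plate-corrected deviation score at least 3 library SD below zero, with starting fluorescence score within 5 deviations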;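 note: channel opened by trigger with iodide after compound preincubation; score built on the fluorescence ratio of max minus min over baseline; more negative score means more quench and so TMEM16A activation or potentiation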
PHOSPHO1 block: blocks human PHOSPHO1 phosphatase activity; recombinant PHOSPHO1, absorbance phosphatase assay; inhibition, % at 13.3 µM; Q8TCT1; 290,000 compounds, 1.1% hits; in the data active = inhibition above about 60%
HDAC3 inhib: human HDAC3 inhibition; 320,000 compounds, 0.15% hits; AID 2718; O15379; inhibition, % at 8.3 µM; recombinant HDAC3, fluorogenic peptide/trypsin coupled, fluorescence; in the data active = inhibition above about 26%, passing the limit was not always enough; inconclusive = no clear call, values can overlap the other calls
Target sequence (O15379 whole entry, looked up): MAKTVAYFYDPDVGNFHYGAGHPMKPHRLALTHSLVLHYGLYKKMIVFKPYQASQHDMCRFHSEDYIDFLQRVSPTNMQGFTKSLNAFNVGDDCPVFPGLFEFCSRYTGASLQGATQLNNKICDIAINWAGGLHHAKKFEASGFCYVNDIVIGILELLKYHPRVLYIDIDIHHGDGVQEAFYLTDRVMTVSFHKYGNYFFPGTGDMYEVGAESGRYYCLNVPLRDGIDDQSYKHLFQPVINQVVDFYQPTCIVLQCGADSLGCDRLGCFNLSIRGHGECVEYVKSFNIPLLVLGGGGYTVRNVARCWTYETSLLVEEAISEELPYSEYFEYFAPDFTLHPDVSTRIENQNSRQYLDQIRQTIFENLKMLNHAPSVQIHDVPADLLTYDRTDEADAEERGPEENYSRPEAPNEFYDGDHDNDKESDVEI
CHT inh: human CHT choline transport inhibition; CHT-expressing cells, membrane potential dye, choline response; stronger effect = lower value; B-score at 10 µM; 310,000 compounds, 0.86% hits;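 active = B-score over 3 SD under the library average, and starting fluorescence ratio not unusually high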;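 note: choline stimulus applied at its EC90 after an EC20 pre-addition; B-score computed on integrated fluorescence ratio after choline addition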
Numbers stand for hits.

O=C(O)c1ccc(C=NN=C2c3ccccc3-c3ccccc32)cc1 was read as ANO1 activ -4.8.
`CC1Cc2c([nH]c(=O)n(-c3ccccc3)c2=O)O1` (stereo not drawn) gave ANO1 activ inactive.
Screening CCc1nn2c(=O)cc(COc3ccc(/C=C4\C(=N)N5N=C(C)SC5=NC4=O)cc3)nc2s1 returned TMEM16A inh inactive, CHT PAM inactive, ANO1 activ inactive, PHOSPHO1 block 61, HDAC3 inhib inactive and CHT inh inactive.
Screening CC(OC(=O)Nc1cccc(Cl)c1)C(=O)O (stereo not drawn) returned TMEM16A inh inactive, CHT PAM inactive, ANO1 activ inactive, PHOSPHO1 block inactive, HDAC3 inhib inactive and CHT inh inactive.
For COc1cc(/C=N/n2c(SC)nnc(C(C)(C)C)c2=O)ccc1O the results were TMEM16A inh inactive, CHT PAM inactive, ANO1 activ inactive, PHOSPHO1 block inactive, HDAC3 inhib inactive and CHT inh inactive.
For Cc1ccc(NC(=O)N2CCCc3ccccc32)cc1 the results were TMEM16A inh inactive, CHT PAM inactive, ANO1 activ inactive, PHOSPHO1 block inactive, HDAC3 inhib inactive and CHT inh inactive.
CC1CCN(CCCCOc2ccc([N+](=O)[O-])cc2)CC1 was read as TMEM16A inh inactive, CHT PAM inactive, ANO1 activ inactive, PHOSPHO1 block inactive, HDAC3 inhib inactive and CHT inh inactive.
Screening CCc1ccc(OCCCCCn2ccnc2)cc1 returned TMEM16A inh inactive, CHT PAM inactive, ANO1 activ inactive, PHOSPHO1 block inactive, HDAC3 inhib inactive and CHT inh inactive.
COC(=O)C1=C(C)NC(C)=C(C(=O)OC)C1c1ccc(-c2cccc([N+](=O)[O-])c2)o1 was read as TMEM16A inh inactive, CHT PAM inactive, ANO1 activ inactive, PHOSPHO1 block inactive, HDAC3 inhib 35 and CHT inh inactive.
COc1ccc(C2N(Cc3ccccc3)CCN2Cc2ccccc2)cc1[N+](=O)[O-] was read as TMEM16A inh inactive, CHT PAM inactive, ANO1 activ inactive, PHOSPHO1 block 60, HDAC3 inhib inactive and CHT inh inactive.
`O=C(c1ccc(CN2CCOCC2)cc1)N1CCN(Cc2ccccc2)CC1` gave TMEM16A inh inactive, CHT PAM inactive, ANO1 activ inactive, PHOSPHO1 block inactive, HDAC3 inhib inactive and CHT inh inactive.
`CC1CCC/C(=N\NC(=S)NCc2ccccc2)C1` (stereo not drawn) gave TMEM16A inh inactive, CHT PAM inactive, ANO1 activ inactive, PHOSPHO1 block 85, HDAC3 inhib inactive and CHT inh inactive.
Cc1ccc(CSc2ccc3nnc(-c4ccccn4)n3n2)cc1 was read as TMEM16A inh inactive, CHT PAM inactive, ANO1 activ inactive, PHOSPHO1 block inactive, HDAC3 inhib inactive and CHT inh inactive.
For Cn1c(CNC(=O)c2ccco2)nnc1SCC(=O)Nc1cccc(Br)c1 the results were TMEM16A inh inactive, CHT PAM inactive, ANO1 activ inactive, PHOSPHO1 block 93, HDAC3 inhib inactive and CHT inh inactive.
`O=C(C[n+]1cccc(CNC(=O)c2ccc(OC(F)F)cc2)c1)Nc1ccccc1Cl` gave TMEM16A inh inactive, CHT PAM inactive, ANO1 activ inactive, PHOSPHO1 block inactive, HDAC3 inhib inactive and CHT inh inactive.
For Cc1ccc(S(=O)(=O)C/N=C(/NC(=S)N(c2ccccc2)c2ccccc2)c2ccccc2)cc1 the results were TMEM16A inh inactive, CHT PAM inactive, ANO1 activ inactive, PHOSPHO1 block 66.4, HDAC3 inhib inactive and CHT inh inactive.
Screening CCCOc1ccc(-c2nc(N3CCN(CC)CC3)c3ccccc3n2)cc1 returned TMEM16A inh inactive, CHT PAM inactive, ANO1 activ inactive, PHOSPHO1 block inactive, HDAC3 inhib inactive and CHT inh inactive.
Screening Cc1cccc(NCc2n[nH]c(=S)n2-c2ccccc2)c1 returned TMEM16A inh inactive, CHT PAM inactive, ANO1 activ inactive, PHOSPHO1 block 94, HDAC3 inhib inactive and CHT inh inactive.
Screening Cc1ccccc1-n1c(SCC(=O)N2CCN(c3ccccc3)CC2)nnc1-c1ccncc1 returned TMEM16A inh inactive, CHT PAM inactive, ANO1 activ inactive, PHOSPHO1 block 66, HDAC3 inhib inactive and CHT inh inactive.
Screening CCn1c(SCC(=O)Nc2ccc(C(=O)OC)cc2)nnc1-c1cccs1 returned TMEM16A inh inactive, CHT PAM inactive, ANO1 activ inactive, PHOSPHO1 block inactive, HDAC3 inhib inactive and CHT inh inactive.
Screening CS(=O)(=O)N1CCC(C(=O)Nc2ccccc2)CC1 returned TMEM16A inh inactive, CHT PAM inactive, ANO1 activ inactive, PHOSPHO1 block inactive, HDAC3 inhib inactive and CHT inh inactive.
`O=C(NCC(=O)N(Cc1ccccc1)C(C(=O)NC1CCCC1)c1cccnc1)c1ccco1` (stereo not drawn) gave TMEM16A inh inactive, CHT PAM inactive, ANO1 activ inactive, PHOSPHO1 block 199, HDAC3 inhib inactive and CHT inh inactive.
`Cc1ccc(C(=O)O)cc1-n1c(C)cc(C=O)c1C` gave TMEM16A inh inactive, CHT PAM inactive, ANO1 activ inactive, PHOSPHO1 block inactive, HDAC3 inhib inactive and CHT inh inactive.
For COc1cc(N)c2ncccc2c1Cl the results were ANO1 activ inactive.
For C=CCC[C@@H](Cc1ccc(F)cc1)C(=O)OC[C@H](Cc1c[nH]c2ccccc12)NC(=O)[C@H](CC=C)CC(=O)NCCO the results were ANO1 activ inactive and HDAC3 inhib 32.
Cc1cccc2cc(COC(=O)c3cccnc3)c(=O)[nH]c12 was read as TMEM16A inh inactive, CHT PAM inactive, ANO1 activ inactive, PHOSPHO1 block 78, HDAC3 inhib inactive and CHT inh inactive.
For CCNC(=O)COC(=O)c1cc(C)n(-c2ccccc2)c1C the results were TMEM16A inh inactive, CHT PAM inactive, ANO1 activ inactive, PHOSPHO1 block inactive, HDAC3 inhib inactive and CHT inh inactive.
`Cc1ccc(CNC(=O)c2ccccc2NS(C)(=O)=O)cc1` gave TMEM16A inh inactive, CHT PAM inactive, ANO1 activ inactive, PHOSPHO1 block inactive, HDAC3 inhib inactive and CHT inh inactive.
